Reference: PubChem BioAssay AID1159580 (chemical genetic matrix, 2015)
Out of some 5,500 compounds screened, about 2,000 (36%) were called active. About 18% were inconclusive and are not listed. No stated cut-off is given here; in the data, active means normalized growth mostly below about 0.91 (no sharp cut-off); inconclusive means no clear call, values can overlap the other calls; inactive means mostly above about 0.92. The list shows a part of the results.

Experiment: chemical genetic growth profiling, strain panel (AID 1159580);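 further: tested at 20 µM; growth read once vehicle control cultures reached saturation at 30 °C; 1 = growth at the plate median or of vehicle wells; lower values mean less growth of the strain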
Conditions: growth OD
[1] = S. cerevisiae deletion strains, locus YAL013W, strain DEP1, active compounds read low
[2] = S. cerevisiae deletion strains, locus YBR229C, strain ROT2, active compounds read low
[3] = S. cerevisiae deletion strains, locus YCL061C, strain MRC1, active compounds read low
[4] = S. cerevisiae deletion strains, locus YDL101C, strain DUN1, active compounds read low
[5] = S. cerevisiae deletion strains, locus YDR150W, strain NUM1, active compounds read low
[6] = S. cerevisiae deletion strains, locus YEL061C, strain CIN8, active compounds read low
[7] = S. cerevisiae deletion strains, locus YGR078C, strain PAC10, active compounds read low
[8] = S. cerevisiae deletion strains, locus YGR229C, strain SMI1, active compounds read low
[9] = S. cerevisiae deletion strains, locus YHR030C, strain SLT2, active compounds read low
[10] = S. cerevisiae deletion strains, locus YHR087W, strain rtc3, active compounds read low
[11] = S. cerevisiae deletion strains, locus YJR043C, strain POL32, active compounds read low
[12] = S. cerevisiae deletion strains, locus YJR075W, strain HOC1, active compounds read low
[13] = S. cerevisiae deletion strains, locus YLR039C, strain RIC1, active compounds read low
[14] = S. cerevisiae deletion strains, locus YLR058C, strain SHM2 (second series), active compounds read low
[15] = S. cerevisiae deletion strains, locus YLR085C, strain ARP6, active compounds read low
[16] = S. cerevisiae deletion strains, locus YLR262C, strain YPT6, active compounds read low
[17] = S. cerevisiae deletion strains, locus YML094W, strain GIM5, active compounds read low
[18] = S. cerevisiae deletion strains, locus YMR219W, strain ESC1, active compounds read low
[19] = S. cerevisiae deletion strains, locus YMR263W, strain SAP30, active compounds read low
[20] = S. cerevisiae deletion strains, locus YNL153C, strain GIM3, active compounds read low
[21] = S. cerevisiae deletion strains, locus YNL298W, strain CLA4 (second series), active compounds read low
[22] = S. cerevisiae deletion strains, locus YNL322C, strain KRE1, active compounds read low
[23] = S. cerevisiae deletion strains, locus YNR030W, strain Alg12, active compounds read low
[24] = S. cerevisiae deletion strains, locus YPL055C, strain LGE1, active compounds read low
[25] = S. cerevisiae deletion strains, locus YPL241C, strain CIN2, active compounds read low
[26] = S. cerevisiae deletion strains, locus YPR135W, strain CTF4, active compounds read low
[27] = S. cerevisiae deletion strains, locus YJL187C, strain SWE1, active compounds read low

Measured: normalized growth

COc1cscc1C(N)=O
inactive: [1] 1.01 | [2] 0.984 | [3] 1.02 | [4] 1 | [5] 1.06 | [6] 0.959 | [7] 1.01 | [8] 0.99 | [9] 1.06 | [10] 1.03 | [11] 1.04 | [12] 1.04 | [13] 1.01 | [14] 0.997 | [15] 0.965 | [16] 0.998 | [17] 0.979 | [18] 0.987 | [19] 1.06 | S. cerevisiae deletion strains, locus YMR307W, strain GAS1, active compounds read low 0.966 | [20] 1.01 | [21] 0.969 | [22] 0.996 | [23] 1.01 | [24] 1.12 | [25] 0.957 | [26] 1.14

COC(=O)c1cscc1Sc1ccc(Cl)cc1
inactive: [1] 0.948 | [2] 0.953 | [3] 0.978 | [4] 0.961 | [5] 0.983 | [6] 0.931 | [7] 0.956 | [10] 0.944 | [27] 0.995 | [11] 0.987 | [12] 0.943 | [14] 0.955 | [17] 0.914 | [18] 0.96 | [19] 0.989 | [20] 0.968 | [21] 0.916 | [24] 0.998 | S. cerevisiae strains, strain wild type, active compounds read low 0.949
active: S. cerevisiae deletion strains, locus YDL134C, strain PPH21, active compounds read low 0.82 | [9] 0.319 | [13] 0.747 | [15] 0.664 | [16] 0.771 | [22] 0.939 | [23] 0.848 | [25] 0.845 | [26] 0.565

COC(=O)c1ccsc1N
inactive: [1] 0.988 | [2] 1 | [4] 1.01 | [5] 1.07 | [6] 0.985 | [7] 1 | [8] 0.981 | [9] 1.09 | [10] 0.995 | [11] 1.02 | [12] 1.01 | S. cerevisiae deletion strains, locus YKL190W, strain CNB1, active compounds read low 0.99 | [13] 1 | [14] 0.983 | [15] 0.94 | [16] 1.14 | [17] 0.97 | [18] 0.993 | [19] 1.02 | [20] 1 | [21] 0.963 | [22] 0.992 | [23] 0.976 | [24] 0.986 | [25] 0.958 | [26] 1.11

CC1C/C=C/C=C/C=C/C=C/C(O[C@@H]2O[C@H](C)[C@@H](O)[C@H](N)[C@@H]2O)CC2OC(O)(CC(O)CC3OC3/C=C/C(=O)O1)CC(O)C2C(=O)O (stereo partly specified)
inactive: S. cerevisiae deletion strains, locus YAL021C, strain ccr4, active compounds read low 1.02 | S. cerevisiae deletion strains, locus YAL026C, strain drs2, active compounds read low 0.94 | S. cerevisiae deletion strains, locus YAL030W, strain snc1, active compounds read low 1 | S. cerevisiae deletion strains, locus YBL061C, strain skt5, active compounds read low 1 | S. cerevisiae deletion strains, locus YBR009C, strain hhf1, active compounds read low 0.981 | S. cerevisiae deletion strains, locus YBR023C, strain chs3, active compounds read low 0.992 | S. cerevisiae deletion strains, locus YBR231C, strain swc5, active compounds read low 0.981 | S. cerevisiae deletion strains, locus YBR279W, strain paf1, active compounds read low 1 | S. cerevisiae deletion strains, locus YCL011C, strain gbp2, active compounds read low 0.989 | S. cerevisiae deletion strains, locus YCL016C, strain dcc1, active compounds read low 0.993 | S. cerevisiae deletion strains, locus YCL069W, strain vba3, active compounds read low 1.01 | S. cerevisiae deletion strains, locus YDL005C, strain med2, active compounds read low 0.993 | S. cerevisiae deletion strains, locus YDL040C, strain nat1, active compounds read low 0.993 | S. cerevisiae deletion strains, locus YDR001C, strain nth1, active compounds read low 1 | S. cerevisiae deletion strains, locus YDR069C, strain doa4, active compounds read low 0.983 | S. cerevisiae deletion strains, locus YDR137W, strain rgp1, active compounds read low 1.01 | S. cerevisiae deletion strains, locus YDR159W, strain sac3, active compounds read low 0.958 | S. cerevisiae deletion strains, locus YDR195W, strain ref2 0.945 | S. cerevisiae deletion strains, locus YDR297W, strain sur2, active compounds read low 1 | S. cerevisiae deletion strains, locus YDR334W, strain swr1, active compounds read low 0.999 | S. cerevisiae deletion strains, locus YDR335W, strain msn5, active compounds read low 0.985 | S. cerevisiae deletion strains, locus YDR392W, strain spt3, active compounds read low 0.848 | S. cerevisiae deletion strains, locus YEL003W, strain gim4, active compounds read low 0.991 | S. cerevisiae deletion strains, locus YEL037C, strain rad23, active compounds read low 0.992 | S. cerevisiae deletion strains, locus YEL061C, strain CIN8 (second series), active compounds read low 0.984 | S. cerevisiae deletion strains, locus YER016W, strain bim1, active compounds read low 0.978 | S. cerevisiae deletion strains, locus YER111C, strain swi4, active compounds read low 0.981 | S. cerevisiae deletion strains, locus YFR010W, strain ubp6, active compounds read low 0.982 | S. cerevisiae deletion strains, locus YGL167C, strain pmr1, active compounds read low 0.984 | S. cerevisiae deletion strains, locus YGL173C, strain kem1, active compounds read low 0.997 | S. cerevisiae deletion strains, locus YGL240W, strain doc1, active compounds read low 0.996 | S. cerevisiae deletion strains, locus YGL253W, strain hxk2, active compounds read low 0.973 | S. cerevisiae deletion strains, locus YHR013C, strain ard1, active compounds read low 0.957 | S. cerevisiae deletion strains, locus YHR027C, strain rpn1, active compounds read low 1 | [9] 0.972 | S. cerevisiae deletion strains, locus YHR079C, strain IRE1, active compounds read low 0.975 | S. cerevisiae deletion strains, locus YHR142W, strain chs7, active compounds read low 1.02 | S. cerevisiae deletion strains, locus YJL092W, strain hpr5, active compounds read low 0.964 | S. cerevisiae deletion strains, locus YJL095W, strain BCK1 (second series), active compounds read low 1 | S. cerevisiae deletion strains, locus YJL095W, strain BCK1, active compounds read low 1 | S. cerevisiae deletion strains, locus YJL115W, strain asf1, active compounds read low 1 | S. cerevisiae deletion strains, locus YJL129C, strain trk1, active compounds read low 0.949 | S. cerevisiae deletion strains, locus YJL154C, strain vps35, active compounds read low 0.995 | S. cerevisiae deletion strains, locus YJL164C, strain tpk1, active compounds read low 1.01 | S. cerevisiae deletion strains, locus YJL166W, strain qcr8, active compounds read low 0.992 | [27] 1 | S. cerevisiae deletion strains, locus YJR066W, strain TOR1, active compounds read low 0.943 | S. cerevisiae deletion strains, locus YKL160W, strain elf1, active compounds read low 1.04 | S. cerevisiae deletion strains, locus YKR091W, strain srl3, active compounds read low 0.999 | S. cerevisiae deletion strains, locus YLL001W, strain dnm1, active compounds read low 0.982 | S. cerevisiae deletion strains, locus YLL026W, active compounds read low 1 | S. cerevisiae deletion strains, locus YLL041C, strain sdh2, active compounds read low 0.998 | S. cerevisiae deletion strains, locus YLR027C, strain aat2, active compounds read low 1 | S. cerevisiae deletion strains, locus YLR113W, strain HOG1, active compounds read low 1.02 | S. cerevisiae deletion strains, locus YLR221C, strain rsa3, active compounds read low 1.02 | S. cerevisiae deletion strains, locus YLR258W, strain gsy2, active compounds read low 0.977 | S. cerevisiae deletion strains, locus YLR262C, strain YPT6 (second series), active compounds read low 1.01 | S. cerevisiae deletion strains, locus YLR320W, strain mms22, active compounds read low 1 | S. cerevisiae deletion strains, locus YLR342W, strain FKS1, active compounds read low 0.994 | S. cerevisiae deletion strains, locus YLR370C, strain arc18, active compounds read low 1.02 | S. cerevisiae deletion strains, locus YLR384C, strain iki3, active compounds read low 0.994 | S. cerevisiae deletion strains, locus YML120C, strain ndi1, active compounds read low 1.01 | S. cerevisiae deletion strains, locus YMR058W, strain fet3, active compounds read low 0.921 | S. cerevisiae deletion strains, locus YMR129W, active compounds read low 0.987 | S. cerevisiae deletion strains, locus YMR205C, strain PFK2, active compounds read low 0.985 | S. cerevisiae deletion strains, locus YMR231W, strain pep5, active compounds read low 0.997 | S. cerevisiae deletion strains, locus YNL071W, strain lat1, active compounds read low 1 | S. cerevisiae deletion strains, locus YNL183C, strain NPR1, active compounds read low 0.956 | S. cerevisiae deletion strains, locus YNL209W, strain ssb2, active compounds read low 0.999 | S. cerevisiae deletion strains, locus YNL322C, strain KRE1 (second series), active compounds read low 1 | S. cerevisiae deletion strains, locus YNR049C, strain mso1, active compounds read low 0.994 | S. cerevisiae deletion strains, locus YOR001W, strain rrp6, active compounds read low 1.01 | S. cerevisiae deletion strains, locus YOR070C, strain gyp1, active compounds read low 0.998 | S. cerevisiae deletion strains, locus YOR080W, strain dia2, active compounds read low 1 | S. cerevisiae deletion strains, locus YOR083W, strain WHI5, active compounds read low 1.03 | S. cerevisiae deletion strains, locus YOR106W, strain vam3, active compounds read low 1.03 | S. cerevisiae deletion strains, locus YOR231W, strain MKK1, active compounds read low 0.963 | S. cerevisiae deletion strains, locus YOR265W, strain rbl2, active compounds read low 0.999 | S. cerevisiae deletion strains, locus YOR270C, strain vph1, active compounds read low 0.948 | S. cerevisiae deletion strains, locus YOR290C, strain snf2, active compounds read low 0.953 | S. cerevisiae deletion strains, locus YPL051W, strain arl3, active compounds read low 1 | S. cerevisiae deletion strains, locus YPL078C, strain atp4, active compounds read low 1.02 | S. cerevisiae deletion strains, locus YPL106C, strain sse1, active compounds read low 1.01 | S. cerevisiae deletion strains, locus YPL240C, strain hsp82, active compounds read low 1 | S. cerevisiae deletion strains, locus YPL256C, strain CLN2, active compounds read low 0.991
active: S. cerevisiae deletion strains, locus YBR171W, strain sec66, active compounds read low 0.142 | [3] 0.802 | S. cerevisiae deletion strains, locus YCR088W, strain abp1, active compounds read low 0.126 | S. cerevisiae deletion strains, locus YER015W, strain faa2, active compounds read low 0.823 | S. cerevisiae deletion strains, locus YER155C, strain BEM2 (second series), active compounds read low 0.711 | S. cerevisiae deletion strains, locus YGL227W, strain vid30, active compounds read low 0.0655 | S. cerevisiae deletion strains, locus YKR026C, strain gcn3, active compounds read low 0.296 | S. cerevisiae deletion strains, locus YLR357W, strain rsc2, active compounds read low 0.427 | S. cerevisiae deletion strains, locus YMR125W, strain sto1, active compounds read low 0.0829 | S. cerevisiae deletion strains, locus YNL248C, strain rpa49, active compounds read low 0.544
